Measurements from the supplement of paper PMC8975748.
Counter-ions that a name gives are not always drawn.

Test system: Saccharomyces cerevisiae BY4741 SeMeCo community
Experiment: z-score of subpopulation abundance vs DMSO median, subpopulation auxotrophic for HLM; higher = larger share of this subpopulation than in DMSO controls
Details: 10 µM; 24 h; SM minimal medium; subpopulation (auxotrophy): HLM
Protocol: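 Fluorescent four-plasmid SeMeCo (self-establishing metabolically cooperating S. cerevisiae BY4741 community; plasmids pH-mRuby2, pL-mWasabi, pU-eCFP, pM-TagRFP657) was grown 24 h in minimal SM medium with each Selleck FDA-approved drug at 10 µM in 384-well plates. Cells were fixed and imaged by high-content confocal microscopy. For each auxotrophic subpopulation (and the prototroph), a z-score gives the deviation from the DMSO vehicle-control population median.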

Compound	z-score of subpopulation abundance
C=C(C)[C@H]1Cc2c(ccc3c2O[C@@H]2COc4cc(OC)c(OC)cc4[C@@H]2C3=O)O1 [Rotenone (Barbasco)]	0.69
CN(C)[C@@H]1C(=O)C(C(N)=O)=C(O)[C@@]2(O)C(=O)C3=C(O)c4c(O)cccc4[C@@](C)(O)[C@H]3[C@H](O)[C@@H]12 [Oxytetracycline (Terramycin)]	2.78
CC[C@@]1(O)C(=O)OCc2c1cc1n(c2=O)Cc2cc3ccccc3nc2-1 [Camptothecin]	-0.76
CC(C)=CCOc1c2occc2cc2ccc(=O)oc12 [Imperatorin]	1.2
CN1[C@@H]2C[C@@H](OC(=O)[C@H](CO)c3ccccc3)C[C@H]1[C@@H]1O[C@@H]12 [Scopolamine HBr trihydrate]	-0.8
C=CC[C@]1(O)CC[C@H]2[C@@H]3CCC4=CC(=O)CCC4=C3C=C[C@@]21C [Altrenogest]	-0.47
O=c1[nH]c2ccccc2n1CCCN1CCC(n2c(=O)[nH]c3cc(Cl)ccc32)CC1 [Domperidone]	1.97
CC(NC(C)(C)C)C(=O)c1cccc(Cl)c1 (stereo not given) [Amfebutamone (Bupropion) HCl]	0.09
CN(C)[C@@H]1C(=O)C(C(N)=O)=C(O)[C@@]2(O)C(=O)C3=C(O)c4c(O)cccc4[C@@](C)(O)[C@H]3[C@H](O)[C@@H]12 [Oxytetracycline Dihydrate]	-0.22
COc1ccc(C(CN(C)C)C2(O)CCCCC2)cc1 (stereo not given) [Venlafaxine]	-0.65
C[N+]1(C)[C@@H]2C[C@@H](OC(=O)[C@H](CO)c3ccccc3)C[C@H]1[C@@H]1O[C@@H]12 [Methscopolamine]	0.13
CCN(C)C(=O)Oc1cccc([C@H](C)N(C)C)c1 [Rivastigmine]	-0.03
NCC(O)c1ccc(O)cc1 (racemic) [(+,-)-Octopamine HCl]	-0.75
CN1[C@@H]2C[C@@H](OC(=O)[C@H](CO)c3ccccc3)C[C@H]1[C@@H]1O[C@@H]12 [Scopolamine HBr]	-0.52
C[C@@H]1CC[C@H]2[C@@H](C)C(=O)O[C@@H]3O[C@@]4(C)CC[C@@H]1[C@]32OO4 [Artemisinin]	-0.69
CCCCCCCCCCCCCCCC[n+]1ccccc1 [Cetylpyridinium Chloride]	67.8
Oc1cc(Cl)ccc1Oc1ccc(Cl)cc1Cl [Triclosan]	1.15
CCCN1C[C@H](CSC)C[C@@H]2c3cccc4[nH]cc(c34)C[C@H]21 [Pergolide Mesylate]	-0.43
COC(=O)C1=CCCN(C)C1 [Arecoline HBr]	0.28
COc1ccc(C(CN(C)C)C2(O)CCCCC2)cc1 (stereo not given) [Venlafaxine HCl]	-0.22

Compound	z-score of subpopulation abundance
COc1ccc2c3c([nH]c2c1)C(C)=NCC3 [Harmaline]	2.63
CC[C@@H](C(N)=O)N1CCCC1=O [Levetiracetam]	0.21
NC(=O)CN1CCCC1=O [Piracetam]	1.38
CC(C)(O)C(Cl)(Cl)Cl [Chlorobutanol]	-0.04
N#Cc1nn(-c2c(Cl)cc(C(F)(F)F)cc2Cl)c(N)c1[S+]([O-])C(F)(F)F (stereo not given) [Fipronil]	0
CC(=O)O[C@H]1C[C@@H]2CC[C@@H]3[C@H](CC[C@@]4(C)[C@H]3C[C@H]([N+]3(C)CCCCC3)[C@@H]4OC(C)=O)[C@@]2(C)C[C@@H]1[N+]1(C)CCCCC1 [Pancuronium dibromide]	-0.05
Nc1nc(N)nc(NC2CC2)n1 [Cyromazine]	0.4
C[C@H]1O[C@H](O[C@H]2[C@H](O)[C@@H](O)[C@@H](O)[C@H](O)[C@@H]2O)[C@@H](N)C[C@@H]1NC(=N)C(=O)O [Kasugamycin hydrochloride]	-0.54
CN[C@@H]1[C@@H](O)[C@@H](O[C@@H]2[C@@H](O)[C@H](O[C@H]3O[C@H]([C@@H](C)O)[C@@H](O)[C@H](O)[C@H]3N)[C@@H](N)C[C@H]2N)OC[C@]1(C)O [Geneticin (G418 Sulfate)]	-0.13
CC(=O)OCC1=C(C(=O)O)N2C(=O)C(N)C2SC1 (stereo not given) [7-Aminocephalosporanic acid]	-0.1
C#C[C@]1(O)C=C[C@H]2[C@@H]3CCC4=CC(=O)CC[C@@H]4[C@H]3CC[C@@]21CC [Gestodene]	-0.9
C=C[C@H]1CN2CC[C@H]1C[C@H]2[C@H](O)c1ccnc2ccccc12 [Cinchonidine]	-0.4
COc1ccc(C=O)cc1 [p-Anisaldehyde]	-0.78
CNC1CC(N)C(O)C(OC2OC(CO)C(O)C3OC4(OC(C(N)CO)C(O)C(O)C4O)OC23)C1O (stereo not given) [Hygromycin B]	-0.02
CCN1CC2(OC(=O)c3ccccc3NC(C)=O)CCC(OC)C34C1C(CC23)C1(O)CC(OC)C2CC4C1(O)C2OC (stereo not given) [Lappaconitine]	-0.42
O=C(O[C@H]1C[C@H]2CC[C@@H](C1)[N+]21CCCC1)C(O)(c1ccccc1)c1ccccc1 [Trospium chloride]	0.01
CCN(C)C(=O)Oc1cccc([C@H](C)N(C)C)c1 [Rivastigmine Tartrate]	0.01
C=CN1CCCC1=O.II [Povidone iodine]	0.98
N[C@@H]1C[C@H]1c1ccccc1 [Tranylcypromine (2-PCPA) HCl]	0.39
COc1cc2c(cc1OC)C1CC(=O)C(CC(C)C)CN1CC2 (stereo not given) [Tetrabenazine (Xenazine)]	3.78
